Measured values taken from PubChem BioAssay.
Calls of active or inactive are those of the source.

Legend:
[1] = tested on: PRMT1 (protein arginine N-methyltransferase 1); experiment: PRMT1 binders on small-molecule microarrays, primary screen, biochemical, small-molecule microarray, 635 nm fluorescence (AID 1088); conditions: small-molecule microarray binding, higher = more signal;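 further: binding of Prmt1 protein to compounds spotted on small-molecule microarray slides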
[2] = yeast growth modulation, basal conditions, primary screen, YJM789 clinical isolate, OD600, 24 h (AID 1089);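 further: growth of clinical yeast isolate S. cerevisiae YJM 789 seeded 1000 cells per well; test concentration not given here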; conditions: S. cerevisiae YJM789 growth, higher = more signal, called active from +8 up or from −8 down
[3] = fission yeast growth modulation, primary screen, strain 972, OD600, 24 h, no modulator (AID 1090);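 further: basal condition with compound alone and no growth modifier present; test concentration not given here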; conditions: S. pombe 972 growth, higher = more signal, called active from +8 up or from −8 down
[4] = S. cerevisiae growth modulation with rapamycin, primary screen, strain BY4716, OD600, 96 h (AID 1091); conditions: higher = more signal, called active from +8 up or from −8 down; further: test concentration not given here
[5] = target: Torsin-1A-interacting protein 2 (Homo sapiens) (UniProt Q8NFQ8); experiment: LULL1 binders on small-molecule microarray, primary screen, cell lysate, human LULL1 lysate, 635/667 nm fluorescence (AID 1092); conditions: hLULL1 lysate binding, 635 nm fluorescence, higher = more signal;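 further: probe is lysate of COS7 cells overexpressing human LULL1; score merges per-feature 667 nm fluorescence with signal-to-noise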
[6] = E. coli growth modulation, two-sided OD650, primary screen, E. coli filamentation project, strain DRC41, 24 h (AID 1093); conditions: OD650, 24 h, higher = more signal, called active from +8 up or from −8 down;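 further: MC1000 strain lacking acrAB efflux and sulA so SOS filamentation is blocked; test concentration not given here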
[7] = small-molecule microarray binders of probe aLefty2, primary screen, biochemical, biotinylated probe, 635/667 nm fluorescence (AID 1094); conditions: higher = more signal;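 further: score merges spot fluorescence near 667 nm with spot signal-to-noise ratio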
[8] = tested on: Noggin (protein binding on small-molecule microarray); experiment: Noggin binders on small-molecule microarray, primary screen, biochemical, 635/667 nm fluorescence (AID 1095); conditions: 635 nm fluorescence, higher = more signal;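 further: score merges 667 nm feature fluorescence with signal to noise over triplicate slides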
[9] = target: Neurogenic locus notch homolog protein 3 (Homo sapiens) (UniProt Q9UM47); experiment: NOTCH3 binders on small-molecule microarray, primary screen, biochemical, 635/667 nm fluorescence (AID 1096); conditions: NOTCH3 binding, 635 nm fluorescence, higher = more signal
[10] = small-molecule microarray binders of probe aEGFR, primary screen, biochemical, biotinylated probe, 635/667 nm fluorescence (AID 1097); conditions: higher = more signal;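 further: probe is a biotinylated anti-EGFR antibody binding compounds printed on slides; score combines fluorescence near 667 nm and signal to noise of each spot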

Chain of Torsin-1A-interacting protein 2 (Homo sapiens) (Q8NFQ8 whole entry, looked up): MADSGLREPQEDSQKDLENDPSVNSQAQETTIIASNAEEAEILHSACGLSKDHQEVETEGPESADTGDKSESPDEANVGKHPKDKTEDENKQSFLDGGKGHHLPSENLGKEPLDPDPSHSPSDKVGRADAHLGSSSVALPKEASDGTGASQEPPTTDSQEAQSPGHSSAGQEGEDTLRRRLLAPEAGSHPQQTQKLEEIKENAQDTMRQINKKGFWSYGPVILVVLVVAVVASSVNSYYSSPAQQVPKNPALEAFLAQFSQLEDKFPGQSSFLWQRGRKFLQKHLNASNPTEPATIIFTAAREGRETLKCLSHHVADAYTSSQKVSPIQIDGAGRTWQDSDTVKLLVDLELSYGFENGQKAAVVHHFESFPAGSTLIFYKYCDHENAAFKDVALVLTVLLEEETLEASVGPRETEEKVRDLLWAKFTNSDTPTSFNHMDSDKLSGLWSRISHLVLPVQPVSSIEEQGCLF
Chain of Neurogenic locus notch homolog protein 3 (Homo sapiens) (Q9UM47 whole entry, looked up): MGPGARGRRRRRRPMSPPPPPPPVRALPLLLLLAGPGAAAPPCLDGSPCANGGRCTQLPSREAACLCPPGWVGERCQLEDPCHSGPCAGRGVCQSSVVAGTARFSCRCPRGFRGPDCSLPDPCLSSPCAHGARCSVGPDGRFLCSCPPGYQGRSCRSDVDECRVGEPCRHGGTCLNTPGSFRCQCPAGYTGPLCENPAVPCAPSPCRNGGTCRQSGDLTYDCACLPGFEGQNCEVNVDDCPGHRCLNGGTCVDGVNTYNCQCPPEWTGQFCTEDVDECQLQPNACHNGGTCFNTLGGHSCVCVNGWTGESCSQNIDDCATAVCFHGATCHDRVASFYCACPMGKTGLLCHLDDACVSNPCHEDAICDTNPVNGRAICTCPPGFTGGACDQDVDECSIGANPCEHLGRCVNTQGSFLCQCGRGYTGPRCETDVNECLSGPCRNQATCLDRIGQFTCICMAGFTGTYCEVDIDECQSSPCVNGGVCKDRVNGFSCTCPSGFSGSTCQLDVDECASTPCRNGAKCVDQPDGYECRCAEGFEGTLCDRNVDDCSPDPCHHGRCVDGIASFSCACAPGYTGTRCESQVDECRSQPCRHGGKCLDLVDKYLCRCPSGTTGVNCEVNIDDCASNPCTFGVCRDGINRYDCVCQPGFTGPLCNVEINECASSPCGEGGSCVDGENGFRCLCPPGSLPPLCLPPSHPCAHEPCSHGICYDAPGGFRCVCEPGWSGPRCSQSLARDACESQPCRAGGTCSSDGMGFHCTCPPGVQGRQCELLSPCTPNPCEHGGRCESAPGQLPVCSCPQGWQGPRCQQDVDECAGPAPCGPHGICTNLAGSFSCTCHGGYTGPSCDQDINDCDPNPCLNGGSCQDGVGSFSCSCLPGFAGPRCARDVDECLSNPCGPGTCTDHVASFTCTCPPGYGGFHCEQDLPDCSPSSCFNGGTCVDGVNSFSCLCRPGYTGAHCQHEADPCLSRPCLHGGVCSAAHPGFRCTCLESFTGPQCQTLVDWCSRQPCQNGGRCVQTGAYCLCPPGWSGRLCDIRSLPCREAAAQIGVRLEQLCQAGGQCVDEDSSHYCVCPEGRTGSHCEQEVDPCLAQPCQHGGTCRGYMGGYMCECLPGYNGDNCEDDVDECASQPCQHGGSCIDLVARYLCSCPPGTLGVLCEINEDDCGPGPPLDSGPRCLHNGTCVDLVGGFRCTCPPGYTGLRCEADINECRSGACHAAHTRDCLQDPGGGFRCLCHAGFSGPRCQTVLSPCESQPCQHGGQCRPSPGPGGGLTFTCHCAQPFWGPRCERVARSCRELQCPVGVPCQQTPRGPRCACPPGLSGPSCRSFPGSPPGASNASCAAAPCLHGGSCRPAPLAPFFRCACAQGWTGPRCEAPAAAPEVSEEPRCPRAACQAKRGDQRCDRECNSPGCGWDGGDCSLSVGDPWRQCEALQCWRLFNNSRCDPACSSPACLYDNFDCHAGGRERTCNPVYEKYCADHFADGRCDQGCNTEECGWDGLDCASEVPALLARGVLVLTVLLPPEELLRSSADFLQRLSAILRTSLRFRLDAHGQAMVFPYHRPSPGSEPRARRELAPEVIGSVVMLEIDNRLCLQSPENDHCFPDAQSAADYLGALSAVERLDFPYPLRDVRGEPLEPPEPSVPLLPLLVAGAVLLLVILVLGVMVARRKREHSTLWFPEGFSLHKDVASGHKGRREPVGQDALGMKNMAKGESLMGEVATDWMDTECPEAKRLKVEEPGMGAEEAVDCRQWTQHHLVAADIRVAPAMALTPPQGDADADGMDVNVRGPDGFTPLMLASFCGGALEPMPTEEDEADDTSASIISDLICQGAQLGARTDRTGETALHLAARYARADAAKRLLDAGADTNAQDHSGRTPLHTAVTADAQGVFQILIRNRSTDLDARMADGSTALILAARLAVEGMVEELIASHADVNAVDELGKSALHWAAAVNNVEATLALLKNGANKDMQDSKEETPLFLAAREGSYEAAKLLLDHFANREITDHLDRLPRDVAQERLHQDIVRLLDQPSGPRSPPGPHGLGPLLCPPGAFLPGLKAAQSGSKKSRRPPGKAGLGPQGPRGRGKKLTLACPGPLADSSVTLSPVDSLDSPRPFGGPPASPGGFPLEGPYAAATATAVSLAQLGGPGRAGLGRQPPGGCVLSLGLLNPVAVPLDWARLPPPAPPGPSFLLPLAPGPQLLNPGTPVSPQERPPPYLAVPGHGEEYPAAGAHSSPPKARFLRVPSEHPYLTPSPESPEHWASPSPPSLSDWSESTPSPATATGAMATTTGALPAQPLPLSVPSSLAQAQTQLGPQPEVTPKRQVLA

Compound | composite z-score [1] | z-score [2] | z-score [3] | z-score [4] | composite z-score [5] | z-score [6] | composite z-score [7] | composite z-score [8] | composite z-score [9] | composite z-score [10]
CCOC(=O)C1=CC[C@@H](c2cccc(Cl)c2)N(S(=O)(=O)c2ccc(C)cc2)[C@H]1c1ccc(C#N)cc1 | 1.56 | 0.914 (inactive) | 1.99 (inactive) | 2.58 (inactive) | 3.18 | -1.2 (inactive) | -0.0018 | 0.156 | 1.05 | 0.191
CC(C)NC(=O)[C@@H]1c2ccccc2C(=O)N(C2CCCCC2)[C@H]1c1ccc(CO)cc1 | 0.4 | -0.455 (inactive) | 0.0765 (inactive) | 0.13 (inactive) | 1.48 | 0.0495 (inactive) | 0.25 | -0.123 | 0.108 | 0.262
CCN(CC)c1ccc(N2CC=CC34O[C@@H]5/C=C\CCCOC(=O)C5[C@H]3C(=O)N(CCCO)[C@@H]4C2=O)cc1 (stereo not given in full) | 1.42 | -1.14 (inactive) | -0.249 (inactive) | -0.511 (inactive) | 3.65 | -0.204 (inactive) | -0.158 | -1.03 | -0.21 | -0.287
CS(=O)(=O)CCOC(=O)C1=CC(c2ccc(CO)cc2)=CC(c2cccs2)N(Cc2cccc(OC(F)(F)F)c2)C=C1C(=O)OCCS(C)(=O)=O (stereo not given) | 1.34 | -0.246 (inactive) | -3.38 (inactive) | 2.41 (inactive) | 3.12 | -0.575 (inactive) | -0.0833 | 0.333 | 0.856 | -0.0688
COC(=O)[C@@]1(Cc2ccc(F)cc2)[C@H]2c3cc(C(=O)N(C)C)n(Cc4ccccn4)c3C[C@H]2CN1C(=O)c1ccccc1 | 0.837 | -0.602 (inactive) | -0.306 (inactive) | -0.545 (inactive) | 3.7 | -0.0591 (inactive) | -0.153 | 0.321 | 1.01 | 0.533
C=C(COC)C(=O)CC[C@H](OC(=O)c1cccnc1)c1ccccc1OCCO | 1.56 | -2.31 (inactive) | -1.57 (inactive) | -0.278 (inactive) | 1.47 | 0.473 (inactive) | 0.157 | 1.15 | 1.15 | -0.0406
COc1ccc([Si](C)(C)[C@@H]2[C@@H](CCO)O[C@]3(C(=O)N(Cc4cccc(N5CCCCC5=O)c4)c4ccccc43)[C@H]2C)cc1 | 1.56 | 2.34 (inactive) | -0.486 (inactive) | 5.16 (inactive) | 2.54 | -0.0838 (inactive) | -0.0915 | 1.22 | 1.09 | -0.0442
